Reference: PubChem BioAssay AID588849 (Broad Institute, 2011)
Measured potencies and affinities stand elsewhere. Active and inactive are the calls of the source. How the calls were made is not given here.

target: CAAX prenyl protease 2 (Homo sapiens) (UniProt Q9Y256); experiment: inhibition of Ras-converting CAAX protease Rce1 – biochemical, yeast membranes, quenched-peptide fluorescence, cherry-pick, dose response (AID 588849); conditions: yeast membrane fractions expressing human Rce1, quenched-peptide fluorescence, 4 h; series mostly up to 10 µM
Sequence (Q9Y256 whole entry, looked up): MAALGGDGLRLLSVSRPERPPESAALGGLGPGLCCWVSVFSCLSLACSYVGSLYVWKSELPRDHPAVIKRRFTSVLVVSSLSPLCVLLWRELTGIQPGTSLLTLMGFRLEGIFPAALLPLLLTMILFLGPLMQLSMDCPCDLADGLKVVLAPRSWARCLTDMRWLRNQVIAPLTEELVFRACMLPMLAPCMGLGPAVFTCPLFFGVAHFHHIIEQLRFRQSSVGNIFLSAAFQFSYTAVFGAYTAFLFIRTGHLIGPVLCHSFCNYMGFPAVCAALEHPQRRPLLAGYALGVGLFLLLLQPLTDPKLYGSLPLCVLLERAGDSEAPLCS

outcome, inactive:
COc1cc2cc(C(=O)O)[nH]c2c(OC)c1OC
COc1ccccc1NC(=O)/C(=C\c1cccnc1)NC(=O)c1ccc(C)cc1
Nc1nnnn1/N=C/c1ccccc1OCc1ccc(Cl)cc1Cl
Cc1cc(C)n(-c2nc3ccccc3c(=O)n2OCC(=O)N(C)C)n1
